Measurements from PubChem BioAssay AID624063 (Southern Research Specialized Biocontainment Screening …, 2012).
Potency and affinity values are given separately. Activity calls are given as the source filed them. Where a call stands in place of a potency, no number is given. No rule for the calls is given here.

Assay: VEEV TC-83 cytopathic effect inhibitors, confirmation, cell-based, set 4 (AID 624063)
Conditions: VEEV TC-83 infected cells; series mostly up to 25 µM

| SMILES | outcome |
| --- | --- |
| CCN1CCN(Cc2nc3ccccc3c(=O)n2-c2ccccc2F)CC1 | inactive |
| CC(C)(C)OC(=O)N1CCN(Cc2nc3ccc([N+](=O)[O-])cc3c(=O)n2-c2ccccc2F)CC1 | inactive |
| CCN1CCN(Cc2nc3ccc(C(F)(F)F)cc3c(=O)n2-c2ccccc2F)CC1 | inactive |
| O=C(NCc1ccco1)C1CCN(C(=O)c2cc3sccc3n2Cc2ccc(F)cc2)CC1 | inactive |
